Experimental data taken from PubChem BioAssay AID2283174 (EPA ToxCast).
Active and inactive are the calls of the source. Rule for the calls: active = hit-call score of the fitted dose curve at least 0.9, where 1 is the maximum; inactive = score below 0.9.

molecular target: human Mitogen-Activated Protein Kinase 11 (MAPK 11), MAPK11 (gene 5600) (UniProt Q15759); assay: NVS_ENZ_hMAPK11: NovaScreen (NVS) Enzymatic Assay for human Mitogen-Activated Protein Kinase 11 (MAPK 11)
Procedure: NVS_ENZ_hMAPK11 is a biochemical, single-readout assay that uses extracted gene-proteins in a cell-free assay. Measurements were taken 0 hour after chemical dosing in a 384-well plate.NVS_ENZ_hMAPK11 is one of one assay component(s) measured or calculated from the NVS_ENZ_hMAPK11 assay. It is designed to make measurements of enzyme activity, a form of enzyme reporter, as detected with fluorescence intensity signals by Fluorescence and electrophoretic mobility shift technology.Data from the assay component NVS_ENZ_hMAPK11 was analyzed into 1 assay endpoint. This assay endpoint, NVS_ENZ_hMAPK11, was analyzed in the positive analysis fitting direction relative to DMSO as the negative control and baseline of activity. Using a type of enzyme reporter, loss-of-signal activity can be used to understand changes in the enzymatic activity as they relate to the gene MAPK11. Furthermore, this assay endpoint can be referred to as a primary readout, because this assay has produced multiple assay endpoints where this one serves a enzymatic activity function. To generalize the intended target to other relatable targets, this assay endpoint is annotated to the kinase intended target family, where the subfamily is serine/threonine kinase.
Binding assays used specific radioligands (tritiated, iodinated) with non-radioactive competitive displacement ligands in agonist or antagonist protocols (as indicated) and various reference compounds and inhibitors to titrate specific binding to receptors and transporters. Most enzyme assays (CYPs, kinases, phosphatases, proteases, HDACs) used recombinant protein and specific substrates (fluorescence mostly, some colorimetric and radioactive) and inhibitors, followed by a biochemical separation of substrate and product. All assays for the biochemical HTS were initially run in duplicate at a single concentration (10 uM for CYP450 assays and 25 uM for all others). Assay-chemical combinations meeting a pre-defined threshold (e.g., 30% inhibition and other criteria defined below) were then run in singleton concentration-response format with maximum concentration of 20 uM for CYPs and 50 uM for all others. Each assay was run with positive and negative controls, and concurrent controls on every plate. The follow-up (secondary) screen tested active chemical-pairs in concentration series, as well as a few additional assays not tested in the primary screen, some selected negative inactives, and several cases re-run in the concentration series for confirmatory purposes.

human Mitogen-Activated Protein Kinase 11 (MAPK 11), MAPK11 (gene 5600), sequence (Q15759 whole entry, looked up): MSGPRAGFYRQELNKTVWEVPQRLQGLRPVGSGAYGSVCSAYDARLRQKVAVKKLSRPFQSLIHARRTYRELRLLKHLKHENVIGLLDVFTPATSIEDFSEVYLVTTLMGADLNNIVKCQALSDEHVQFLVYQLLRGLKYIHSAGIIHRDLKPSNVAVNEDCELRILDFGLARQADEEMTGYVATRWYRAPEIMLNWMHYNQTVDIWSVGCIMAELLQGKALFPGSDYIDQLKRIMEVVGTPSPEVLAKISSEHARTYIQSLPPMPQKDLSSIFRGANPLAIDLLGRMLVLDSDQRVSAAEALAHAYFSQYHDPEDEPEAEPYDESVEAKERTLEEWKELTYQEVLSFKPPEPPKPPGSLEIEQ

| SMILES | AC50 | outcome |
| --- | --- | --- |
| S=C([S-])NCCNC(=S)[S-].[Mn+2] | 24.4 µM (active) | – |
| CCCCC(CC)COC(=O)c1ccccc1C(=O)O (stereo unspecified) | – | inactive |
| C#CCOC(=O)[C@@H](C)Oc1ccc(Oc2ncc(Cl)cc2F)cc1 | – | inactive |
| COCCO | – | inactive |
| S=C(S)NCCNC(=S)S.[Mn+2].[S-]C([S-])=NCCN=C([S-])[S-].[Zn+2] | 16.6 µM (active) | – |
| CC(C)(c1ccc(O)cc1)c1ccc(O)cc1 | – | inactive |
